# PLC-gamma1 inh: PLC-gamma1 (human) inhibition, primary screen; P19174; purified PLC-gamma1, fluorogenic substrate, fluorescence; inhibition, % at 12.2 µM; 370,000 compounds, 0.84% hits; AID 720700
# Rce1 inhib: yeast Ras-converting enzyme inhibition; Q03530; yeast membranes, quenched prenylated peptide cleavage fluorescence; calls only; 290,000 compounds, 0.27% hits; AID 2563;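 active = fall in fluorescence gain of 50% or more versus controls, with final raw signal at or below 3038400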;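 note: plate controls were neutral control wells for no effect and wells lacking membranes for full effect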
# Target sequence (Q03530 whole entry, looked up): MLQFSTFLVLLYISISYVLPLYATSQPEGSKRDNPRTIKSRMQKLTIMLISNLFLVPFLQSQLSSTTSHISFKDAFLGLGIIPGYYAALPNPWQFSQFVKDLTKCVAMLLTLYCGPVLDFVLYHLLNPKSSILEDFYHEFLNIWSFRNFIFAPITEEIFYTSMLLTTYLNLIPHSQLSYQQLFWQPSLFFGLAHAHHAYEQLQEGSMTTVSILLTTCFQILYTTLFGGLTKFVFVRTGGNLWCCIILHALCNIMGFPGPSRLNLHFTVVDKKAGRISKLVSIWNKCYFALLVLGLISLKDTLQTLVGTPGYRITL
# PLC-beta3 inh: PLC-beta3 (human) inhibition, primary screen | Q01970 | Purified PLC-beta3, fluorogenic substrate, fluorescence | inhibition, % at 12.2 µM | 370,000 compounds, 0.18% hits; in the data active = inhibition above about 11%;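 note: 0% = median of compound wells on plate and 100% = full blocker control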
# ADAM17 inh: inhibitors of human ADAM17; recombinant ADAM17, EDANS/DABCYL FRET peptide cleavage; 370,000 compounds, 0.83% hits; P78536; AID 720648; inhibition, % at 6.95 µM;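 active = inhibition above the mean of compounds lying between control limits plus 3 SD, set per campaign, cut at about 8.5% in these data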;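 note: 0% = DMSO-only wells as the low control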
# ADAM10 inh: inhibits human ADAM10; recombinant ADAM10, EDANS/DABCYL FRET peptide cleavage, 3 h; O14672; 370,000 compounds, 0.62% hits; inhibition, % at 7 µM;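 active = inhibition above a per-campaign cutoff equal to the mean of compounds falling between control-based bounds plus 3 SD, cut at about 20% in these data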;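 note: 0% = DMSO wells while the 100% control is not disclosed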
# PLCg1 ctr: counter-screen for PLC-beta3 inhibitors: inhibitors of human PLC-gamma1. shares compounds with PLC-gamma1 inh. purified PLC-gamma1, fluorogenic substrate, fluorescence. inhibition, % at 12.3 µM. 3,300 compounds, 3.1% hits
# PLCbeta3 conf: human PLC-beta3 inhibition, confirmation; inhibition, % at 12.3 µM; 3,300 compounds, 1% hits; shares compounds with PLC-gamma1 inh; purified PLC-beta3, fluorogenic substrate fluorescence; AID 743261; in the data active = inhibition above about 11%
# Starred values were filed as active, the others as inactive; i = inactive; · = not tested or not shown. This is a sample that favours compounds with a hit; in the whole collection about 2.1% have one here. Cut-off read from the data, not from the text of the source, unless noted: active = inhibition above about 9.5%; inactive = the rest.
SMILES,PLC-gamma1 inh,Rce1 inhib,PLC-beta3 inh,ADAM17 inh,ADAM10 inh,PLCg1 ctr,PLCbeta3 conf
O=C(COC(=O)c1c(Cl)cccc1Cl)Nc1cc(Cl)ccc1Oc1ccccc1,11.2*,i,3.8,4.7,6.4,-6.3,-6.2
Cc1cc(NC(=O)CSc2cn(CC(=O)N(C(C)C)C(C)C)c3ccccc23)no1,11.6*,i,-3.6,-0.4,4.9,-4.6,-1.1
CCOc1ccccc1NC(=O)c1cccc(NC2=NC3CS(=O)(=O)CC3S2)c1 (stereo unspecified),12.8*,i,6.7,6.0,11.4,-0.8,1.9
O=C(NCCCN1CCCC1=O)Nc1ccccc1Cl,3.8,i,-2.6,0.5,5.3,·,·
O=C(COC(=O)c1ccc(S(=O)(=O)N2CCCCC2)cc1)NCc1ccc(F)cc1,1.3,·,0.8,-0.1,-4.9,·,·
Cc1onc(-c2ccccc2)c1NC(=O)N(CCC(=O)O)Cc1ccccc1,-0.3,·,-7.3,-3.3,2.2,·,·
CC12CCC(C(=O)Nc3ccccc3N3CCOCC3)(CC1=O)C2(C)C (stereo unspecified),9.5*,i,8.0,6.7,7.5,-3.7,-0.9
O=C(Nc1ccccc1N1CCOCC1)c1ccc(Cl)c(S(=O)(=O)NCc2ccco2)c1,9.7*,i,-2.8,6.0,15.2,-3.8,-4.1
O=C(NCc1ccccc1)c1ccc(S(=O)(=O)N2CCCc3ccccc32)cc1,4.6,i,1.8,1.3,12.3,·,·
CCCCNC(=O)CSc1nc2cc3c(cc2c(=O)n1Cc1ccco1)OCO3,-1.7,i,-3.4,-4.8,-1.4,·,·
O=C(CC1SC(=Nc2ccccc2)N(CCO)C1=O)Nc1ccccc1 (stereo unspecified),2.4,i,4.4,-0.2,2.3,·,·
CCOc1cc(/C=N\NC(=O)Cn2nnc3ccccc32)ccc1O,10.2*,i,3.7,-0.1,-10.3,4.5,4.6
COc1ccccc1CCn1cnc(-c2ccccc2F)c1CC(C)C,11.2*,·,5.3,5.9,10.5,-7.3,-4.7
NC(=O)C1CCN(Cc2nc3cc(C(F)(F)F)ccc3c(=O)[nH]2)CC1,-0.1,i,-6.7,-2.7,4.5,·,·
COC(=O)CC#C[C@H](C)[C@@H](NS(=O)(=O)c1ccc([N+](=O)[O-])cc1)C(C)(C)C,2.3,·,4.0,4.5,-5.0,·,·
CCOc1cc(CNCCc2ccccc2)ccc1OCC(=O)NC(C)(C)C,9.9*,i,-9.3,1.1,-0.6,-1.2,3.2
O=P(C(=S)Nc1ccccc1Cl)(c1ccccc1)c1ccccc1,2.9,·,8.1,1.0,-4.7,·,·
COc1cccc(C(=O)N2CCC2(C)C(=O)O)c1 (stereo unspecified),0.5,·,-1.5,2.9,-12.4,·,·
C=CCn1c(SCC(=O)Nc2ccccc2C)nnc1-c1ccncc1,-2.2,i,-1.2,-1.1,-8.5,·,·
COc1ccc(CCNC(=O)CN2C(=O)COc3ccc(S(=O)(=O)N4CCOCC4)cc32)cc1OC,11.3*,i,-5.2,4.4,9.9,-6.6,0.3
CCS(=O)(=O)Nc1c(C)n(C)n(-c2ccccc2)c1=O,9.6*,i,8.2,4.8,7.0,-7.3,-2.7
CCn1cc(CN2CCC(n3nccc3NC(=O)CCOc3ccccc3)CC2)cn1,13.4*,i,-2.0,-5.7,6.2,-4.8,-1.4
O=C(NCc1ccccc1)c1cccc(COc2ccccc2Cl)c1,-2.2,i,-3.2,4.8,17.8,·,·
COc1cccc(NC(=O)n2ncc3c(C)cccc32)c1,10.4*,i,2.4,5.9,2.8,-7.6,-16.3
Cc1nc(Nc2c(Cl)cccc2Cl)sc1C(=O)Nc1ccccc1,9.6*,i,6.9,7.5,16.9,-1.5,-0.2
SMILES,PLC-gamma1 inh,Rce1 inhib,PLC-beta3 inh,ADAM17 inh,ADAM10 inh,PLCg1 ctr,PLCbeta3 conf
COc1ccc(OC)c(NC(=O)NNC(=O)COc2ccc(F)cc2F)c1,0.1,i,-7.2,-4.5,-9.7,·,·
CC(NC(=O)Cn1nc(C(=O)O)c2ccccc2c1=O)c1ccccc1 (stereo unspecified),10.7*,i,11.9*,4.3,7.1,-1.6,1.1
O=S(=O)(NC1=NCCC1)c1cccc(NS(=O)(=O)c2ccc(F)c(Cl)c2)c1,1.1,·,-4.6,-7.0,-11.2,·,·
O=C(NCc1ccc2c(c1)OCO2)Nc1ccc([N+](=O)[O-])cc1,10.8*,i,-0.4,-1.2,-10.2,3.5,4.6
Cc1cc(C)cc(C(=O)N(CCc2ccccc2)C2CC3CCC(C2)N3C)c1 (stereo unspecified),1.1,i,-2.3,0.4,2.6,·,·
CS(=O)(=O)c1ccc(-c2csc(C(O)(c3ccccc3)C(F)(F)F)n2)cc1 (stereo unspecified),5.3,·,6.0,5.2,10.3,·,·
CCCOc1ccc(C(=O)N2CCC(Oc3cccnc3)CC2)cc1,0.4,·,4.5,-2.6,0.7,·,·
O=C(CN1C(=O)NC2(CCCC2)C1=O)N1CCN(S(=O)(=O)c2cc(Cl)ccc2Cl)CC1,10.3*,·,-15.1,-6.5,2.7,-3.6,-5.1
CCCn1c(SCC(=O)NC2CCCC2)nnc1C(C)C,-1.8,i,-5.8,-1.2,-11.6,·,·
O=C(OCC#CCSc1nnc(-c2cc3ccccc3cc2O)o1)c1ccc(F)cc1,2.1,·,-2.8,-6.5,-9.7,·,·
Cc1cccc(NC(=O)C2CCCN2C(=O)Oc2ccccc2)c1 (stereo unspecified),8.7,i,-3.2,-3.1,-3.9,·,·
CCC(C(=O)Nc1ccccc1N1CCCC1)c1cccc(Cl)c1 (stereo unspecified),-2.6,·,-3.4,2.3,5.0,·,·
CCOc1cccc(CN2CCC(n3nccc3NC(=O)c3ccc4c(c3)OCO4)CC2)c1,10.2*,i,-3.5,-1.0,5.1,0.6,3.2
O=C(CS(=O)(=O)c1ccccc1)Nc1ccc(Cl)cn1,2.2,i,-3.8,-0.4,-1.9,·,·
COc1ccc(N2CCN(C(=O)CCc3ccc(S(=O)(=O)NCC(C)C)cc3)CC2)cc1,9.6*,i,1.6,1.4,16.3,-0.4,0.3
CC(NC(=O)c1ccc(F)cc1)c1ccc2c(c1)CCCC2 (stereo unspecified),13.1*,i,13.6*,2.1,12.4,2.9,0.1
COc1ccc(C2=Cc3ccccc3C(CC(=O)C3CC3)N2c2ccc(-c3cc(OC)c(OC)c(OC)c3)cc2)cc1 (stereo unspecified),-157.9,·,-258.4,-13.3,-53.1,·,·
Cc1ccc([N+](=O)[O-])cc1S(=O)(=O)Nc1cccc(S(=O)(=O)NC2=NCCC2)c1,9.6*,·,7.1,5.3,7.8,-4.6,-3.0
COc1ccccc1NS(=O)(=O)c1cc(NC(=O)c2ccc(Cl)nc2)ccc1Cl,-1.7,i,2.2,6.0,4.3,·,·
COc1ccc(Cn2ccnc2)cc1[N+](=O)[O-],3.1,i,6.5,2.2,4.9,·,·
